According to PubChem BioAssay AID720518 (National Center for Advancing Translational Sciences (NCATS), 2013):
Results filed as inconclusive are left out. Values without a mark were called inactive. Active and inactive are the calls of the source. The call rests on the fitted dose curve.

Experiment: qHTS for Inhibitors of Cell Surface uPA Generation: Wild-type Protective Antigen (WT-PrAg) Counterscreen for Cherry-picked Compounds; on activity (protection): 0% is about no effect
Conditions: cells, WT protective antigen toxicity counterscreen; series mostly up to 115 µM; activity (protection): at the top concentration
Potency means the concentration at half of the fitted maximal effect.

Structure (SMILES)	activity (protection)	Potency
Oc1ccc(/C=N/Nc2cccc(Cl)n2)c(O)c1	-2.29%	
O=[N+]([O-])c1ccccc1C=NNC(=S)NN=Cc1ccccc1[N+](=O)[O-]	-1.76%	
O=C(CNC(=O)N1CC(=O)Nc2ccccc21)Nc1cc(Cl)ccc1Cl	1.67%	
CC(C)OC(=O)Nc1ccc(-c2ccc(NC(=O)OC(C)C)cc2Cl)c(Cl)c1	5.2%	
C#CCN1C=C(C(=O)OCC)C(C)NS1(=O)=O (stereo not drawn)	1.5%	
COc1cccc(C(=O)NCC(c2ccco2)N2CCc3ccccc3C2)c1 (stereo not drawn)	0.587%	
N/C(=N/OC(=O)c1ccccc1F)c1nonc1N	-1.6%	
O=C(C[C@@H]1C/C=C\C[C@H](Cc2ccc(F)cc2)C(=O)OC[C@H]2CCCN2C1=O)N[C@H](CO)Cc1ccccc1	-2.42%	
Brc1ccsc1/C=N/Nc1ccccc1	3.32%	
CCOC(=O)C1CCN(S(=O)(=O)c2c[nH]c(=O)[nH]c2=O)CC1	-0.301%	
COc1ccc(C2=Nc3ccccc3C2(O)CCN2C(=O)c3ccccc3C2=O)cc1 (stereo not drawn)	-1.2%	
CC(C)CNC(=O)COC(=O)CCC(=O)c1cccs1	-0.0024%	
COc1ccc([C@H]2[C@H](C(=O)OC(C)(C)C)N3N=Cc4ccccc4C3C23C(=O)c2ccccc2C3=O)cc1OC (stereo partly drawn)	-2.24%	
CC(=O)COc1ccc2c(-c3cccc([N+](=O)[O-])c3)cc(=O)oc2c1	-2.02%	
Cn1cc(SCC(=O)Nc2nccs2)c2ccccc21	-1.59%	
Cc1[nH]c2ccccc2c1C(=O)C(C)OC(=O)c1ccccc1NCCO (stereo not drawn)	-2.54%	
COc1ccccc1CNC(=O)CCn1c(=O)oc2ccccc21	-0.71%	
Cc1nn(CC(=O)OCC(=O)NC(C)c2ccccc2)c(C)c1[N+](=O)[O-] (stereo not drawn)	-0.966%	
CC(=O)[C@@]1(O)[C@H](C)CC2C3CC=C4CC(OP(=O)(O)O)CC[C@]4(C)C3CC[C@@]21C (stereo partly drawn)	0.986%	
CC1=CC(C)(C)N2C(=O)C3(NCCc4c3[nH]c3ccccc43)c3cc(C)cc1c32 (stereo not drawn)		2.33 µM (active)
CC1(NC(=O)CSc2nnc(-c3c[nH]c4ccccc34)n2C2CC2)CCS(=O)(=O)C1 (stereo not drawn)	1.32%	
COc1cc(N/C(N)=N/c2nc(C)cc(C)n2)cc(OC)c1	-2.15%	
COc1cc(CN2CCNC(=O)C2CC(=O)NCCCC2CCCC2)cc(OC)c1 (stereo not drawn)	-2%	
